Laboratory results taken from PubChem BioAssay.
Calls of active or inactive are those of the source.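 Rule for the calls, unless noted: active = compounds whose cell count with miR-34 switched on is under 0.7 times the count with it off; inactive = the rest.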

Legend:
[1] = viability loss with induced miR-34 in A549 – imaging, A549 dox-inducible miR-34, nuclei and caspase counts, primary screen (AID 1347080); conditions: A549 miR-34 inducible, Hoechst nuclei count, 48 h
[2] = MELAS cybrid and Rieske KO viability enhancers – cell-based, MELAS cybrids, Rieske KO mouse fibroblasts, CellTiter-Glo, primary screen (AID 1508586;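 active = mean z-score across replicates of 1.96 or higher in either the MELAS or the Rieske mutant cell line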;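 note: z relative to plate mean and SD of compound and empty wells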); conditions: low glucose
[3] = stronger effect = lower value, cell number ratio, induced over uninduced
[4] = measured here: relative caspase fold change +Dox/-Dox
[5] = measured here: total cells with miR-34 induction, stronger effect = lower value
[6] = measured here: total cells without miR-34 induction
[7] = MELAS cybrid survival, CellTiter-Glo 48 h, stronger effect = higher value
[8] = Rieske KO mouse fibroblast survival, CellTiter-Glo 72 h
Note: test concentration not given here.

| SMILES | fold change [1, 3] | fold change [1, 4] | cell count [1, 5] | cell count [1, 6] | z-score [2, 7] | z-score [2, 8] |
| --- | --- | --- | --- | --- | --- | --- |
| COC1CC2CCC(C)[C@@](O)(O2)C(=O)C(=O)N2CCCCC2C(=O)OC(C(C)CC2CCC(O)C(OC)C2)CC(=O)C(C)C=C(C)C(O)C(OC)C(=O)C(C)CC(C)C=CC=CC=C1C (stereo not given in full) | 0.994 (inactive) | 1.19 | 4070 | 4090 | 0.132 | 2.33 |
| COC(=O)[C@]12CCC(C)(C)C[C@@H]1[C@@H]1C(=O)C=C3[C@]4(C)C=C(C#N)C(=O)C(C)(C)[C@@H]4CC[C@@]3(C)[C@]1(C)CC2 | 0.818 (inactive) | 0.469 | 308 | 376 | -0.649 (inactive) | -3.82 |
| COc1cc(C=CC(=O)O)ccc1O | 0.929 (inactive) | 0.764 | 7790 | 8380 | -0.291 (inactive) | -1.2 |
| CC(=O)SC1CC2=CC(=O)CC[C@]2(C)[C@@H]2CC[C@@]3(C)[C@@H](CC[C@]34CCC(=O)O4)[C@H]12 (stereo not given in full) | 0.898 (inactive) | 0.8 | 7310 | 8140 | -0.198 (inactive) | -0.323 |
| CCOC(=O)c1ccc(N2NC(=O)C(=Cc3ccc([N+](=O)[O-])o3)C2=O)cc1 | 0.912 (inactive) | 0.455 | 7420 | 8150 | -0.255 (inactive) | -2.84 |
| CCC(=O)O[C@@]1(C(=O)SCF)C(C)C[C@H]2[C@@H]3CC(F)C4=CC(=O)C=C[C@]4(C)[C@]3(F)C(O)C[C@@]21C (stereo not given in full) | 0.849 (inactive) | 1.14 | 4990 | 5880 | -0.525 (inactive) | -0.481 |
| O=C(COc1ccc(C(=O)c2ccccc2)cc1)NC1CCN(Cc2ccccc2)CC1 | 0.922 (inactive) | 0.78 | 6930 | 7520 | -0.391 (inactive) | -0.791 |
| CC(C)CN(CC(O)C(Cc1ccccc1)NC(=O)OC1CCOC1)S(=O)(=O)c1ccc(N)cc1 (stereo not given) | 0.88 (inactive) | 0.898 | 7780 | 8840 | -0.312 (inactive) | 0.463 |
| CCNC(=O)CCCC=CCC1C(O)CC(O)C1C=CC(O)CCc1ccccc1 (stereo not given) | 0.925 (inactive) | 0.991 | 6700 | 7250 | -0.401 (inactive) | -0.137 |
| Nc1nc(N)c2nc(-c3cccc(O)c3)cnc2n1 | 0.989 (inactive) | 0.893 | 6340 | 6410 | 1.29 (inactive) | -0.0279 |
| CC(=O)ON=C1C(=O)N(Cc2cc(Cl)ccc2Cl)c2ccc(Cl)cc21 | 0.848 (inactive) | 0.441 | 7100 | 8370 | -0.0209 (inactive) | 1.12 |
| COC(=O)C(CCCN=C(N)N)NS(=O)(=O)c1ccc(C)cc1 (stereo not given) | 0.92 (inactive) | 0.589 | 8520 | 9260 | -0.296 (inactive) | 0.752 |
| C=C1C(=O)[C@@]23C(O)[C@H]1CCC2[C@]12CO[C@]3(O)C(O)[C@@H]1C(C)(C)CCC2O (stereo not given in full) | 0.94 (inactive) | 0.647 | 8410 | 8940 | -0.553 (inactive) | -0.438 |
| Cc1cc(Nc2nc(NC(C)c3ncc(F)cn3)ncc2Cl)n[nH]1 (stereo not given) | 1.07 (inactive) | 1.17 | 1380 | 1290 | 0.54 (inactive) | -3.57 |
| O=c1ncccn1C1OC(CO)C(O)C1O (stereo not given) | 0.912 (inactive) | 0.461 | 8580 | 9410 | -0.447 (inactive) | -1.06 |
| O=C(C=Cc1ccc2ccccc2n1)c1ccncc1 | 0.681 (active) | 0.506 | 2580 | 3790 | 0.232 (inactive) | 1.5 |
| Cn1nccc1-c1cc(C(=O)NCc2ccc(S(C)(=O)=O)cn2)c(=O)n(-c2cccc(C(F)(F)F)c2)c1 | 0.851 (inactive) | 0.538 | 8120 | 9540 | -0.549 (inactive) | 0.346 |
| COc1ccc(CNCc2cccc3ccccc23)cc1 | 0.918 (inactive) | 0.638 | 8220 | 8960 | -0.404 (inactive) | -0.0397 |
| Cc1[nH]c(C=C2C(=O)Nc3ccc(S(=O)(=O)Cc4c(Cl)cccc4Cl)cc32)c(C)c1C(=O)N1CCCC1CN1CCCC1 (stereo not given) | 0.833 (inactive) | 1.46 | 4270 | 5130 | -0.699 (inactive) | 0.101 |
| CCCCC(=O)OC1CC[C@H]2[C@@H]3CCc4cc(O)ccc4[C@@H]3CC[C@]12C (stereo not given in full) | 0.855 (inactive) | 0.887 | 7760 | 9080 | -0.195 (inactive) | -0.141 |
| O=C(CCCS)NC1CCN(C(=O)COc2ccc(Cl)cc2Cl)CC1 | 0.885 (inactive) | 0.313 | 7910 | 8940 | -0.37 (inactive) | 1.05 |
| Cc1onc(-c2ccccc2Cl)c1C(=O)NC1C(=O)N2C(C(=O)O)C(C)(C)S[C@@H]12 (stereo not given in full) | 0.964 (inactive) | 0.778 | 9670 | 10000 | -0.365 (inactive) | 0.485 |
| COc1cc2c(cc1-c1c(C)noc1C)ncc1[nH]c(=O)n(C(C)c3ccccn3)c12 (stereo not given) | 0.947 (inactive) | 0.831 | 7600 | 8030 | 0.365 (inactive) | -1.83 |

| SMILES | fold change [1, 3] | fold change [1, 4] | cell count [1, 5] | cell count [1, 6] | z-score [2, 7] | z-score [2, 8] |
| --- | --- | --- | --- | --- | --- | --- |
| CCN(CC)C(=O)C(C#N)=Cc1cc(O)c(O)c([N+](=O)[O-])c1 | 1.2 (inactive) | 1.41 | 8600 | 7190 | -0.263 (inactive) | -0.169 |
| CN1CCCN(C(=O)c2cccc(-c3ccc(C=C4C(=O)Nc5ccc(Cl)cc54)o3)c2)CC1 | 0.79 (inactive) | 4.28 | 2420 | 3060 | 0.13 (inactive) | -0.12 |
| COc1cc(OC)c(C=CS(=O)(=O)Cc2ccc(OC)c(NCC(=O)O)c2)c(OC)c1 | 1.02 (inactive) | 0.641 | 1610 | 1580 | 0.468 (inactive) | -0.375 |
| CCN1CCN(C(=O)NC(C(=O)NC2C(=O)N3C2SC(C)(C)C3C(=O)O)c2ccccc2)C(=O)C1=O (stereo not given) | 0.885 (inactive) | 1.67 | 8860 | 10000 | -0.177 (inactive) | -0.164 |
| CCOc1cc2ncc(C#N)c(Nc3ccc(F)c(Cl)c3)c2cc1NC(=O)C=CCN(C)C | 0.915 (inactive) | 1.02 | 681 | 744 | 1.18 (inactive) | 0.656 |
| CN(C)C(=O)Nc1cccc(-c2ccc(N(C)C)cc2)c1 | 0.935 (inactive) | 0.582 | 7650 | 8180 | -0.267 (inactive) | -1.04 |
| COc1cc2c(cc1Cc1cccc(Cl)c1F)c(=O)c(C(=O)O)cn2C(CO)C(C)C (stereo not given) | 0.611 (active) | 1.26 | 3970 | 6500 | -0.198 (inactive) | 0.532 |
| [K+] | 0.939 (inactive) | 0.429 | 7790 | 8290 | 0.0668 (inactive) | 0.0929 |
| COc1cc(O)cc(C2CC(=O)c3c(O)cc(OC4OC(CO)C(O)C(O)C4OC4OC(C)C(O)C(O)C4O)cc3O2)c1 (stereo not given) | 0.921 (inactive) | 0.443 | 8090 | 8790 | -0.19 (inactive) | -0.0453 |
| Cc1c(CN2CCN(C(=O)C(C)O)CC2)sc2c(N3CCOCC3)nc(-c3cnc(N)nc3)nc12 (stereo not given) | 1.11 (inactive) | 0.549 | 2480 | 2230 | 2.06 (active) | -2.39 |
| OC(CNCC(O)[C@H]1CCc2cc(F)ccc2O1)[C@@H]1CCc2cc(F)ccc2O1 (stereo not given in full) | 0.966 (inactive) | 0.954 | 6580 | 6810 | 1.33 (inactive) | 0.256 |
| CCOC(=O)C(CCc1ccccc1)NC(C)C(=O)N1Cc2cc(OC)c(OC)cc2CC1C(=O)O (stereo not given) | 0.97 (inactive) | 0.414 | 7830 | 8070 | -0.293 (inactive) | -0.111 |
| CC(C)C(N)C(=O)OCC(CO)OCN1C=NC2C(=O)NC(N)=NC21 (stereo not given) | 0.916 (inactive) | 0.625 | 8420 | 9190 | -0.0737 (inactive) | -0.153 |
| CN1CCC(NC(=O)c2cc(-c3c(O)cc(O)cc3Oc3ccc([N+](=O)[O-])cc3)on2)CC1 | 1.08 (inactive) | 0.376 | 2520 | 2330 | 2.88 (active) | -1.28 |
| COC1CC2CCC(C)[C@](O)(O2)C(=O)C(=O)N2CCCC[C@H]2C(=O)OC(C(C)CC2CCC(n3cnnn3)C(OC)C2)CC(=O)C(C)C=C(C)C(O)C(OC)C(=O)C(C)CC(C)C=CC=CC=C1C (stereo not given in full) | 1.13 (inactive) | 0.353 | 5100 | 4500 | 3.99 (active) | 2.04 |
| COc1cc(C2Oc3ccc(C4Oc5cc(O)cc(O)c5C(=O)C4O)cc3OC2CO)ccc1O (stereo not given) | 0.913 (inactive) | 0.744 | 8070 | 8840 | -0.245 (inactive) | -0.07 |
| CC(=O)Nc1nc2c(Oc3cc(-c4ccc(C(F)(F)F)cc4)ncn3)cccc2s1 | 0.981 (inactive) | 0.45 | 8510 | 8670 | -0.457 (inactive) | -0.29 |
| COc1ccnc2[nH]cc(C(=O)C(=O)N3CCN(C(=O)c4ccccc4)CC3C)c12 (stereo not given) | 0.955 (inactive) | 0.698 | 9920 | 10400 | -0.419 (inactive) | 0.811 |
| O=C(Nc1ccccc1)Nc1ccc(-c2ccc(C(=O)C3CCCC3C(=O)O)cc2)cc1 (stereo not given) | 0.846 (inactive) | 0.729 | 9210 | 10900 | -0.239 (inactive) | 0.453 |
| CCCC(=O)Nc1cccc(NC(=O)c2ccccc2Br)c1 | 0.957 (inactive) | 0.928 | 7570 | 7910 | -0.112 (inactive) | -0.0371 |
| CCOC(=O)N1c2ccc(C(F)(F)F)cc2C(N(Cc2cc(C(F)(F)F)cc(C(F)(F)F)c2)C(=O)OC)CC1CC (stereo not given) | 0.939 (inactive) | 0.794 | 8370 | 8920 | -0.304 (inactive) | 0.988 |
| CON=C(C(=O)NC1C(=O)N2C(C(=O)OCOC(=O)C(C)(C)C)=C(C=Cc3scnc3C)CS[C@H]12)c1csc(N)n1 (stereo not given in full) | 0.852 (inactive) | 0.561 | 7580 | 8900 | -0.26 (inactive) | 0.818 |
